# Source: the supplement of paper PMC12819154, “High-throughput peptide-centric local stability assay extends protein–ligand identification to membrane proteins, tissues and bacteria” (Nature Structural & Molecular Biology, 2025)
# Compound: Nc1ncnc2c1ncn2[C@@H]1O[C@H](COP(=O)(O)OP(=O)(O)OP(=O)(O)O)[C@@H](O)[C@H]1O [adenosine 5'-triphosphate]
# Assay: log2 fold change of tryptic peptide abundance, ligand vs vehicle (limited proteolysis) (log2 ratio); higher = more trypsin-susceptible (destabilized)
# Settings: ligand concentration: 5 mM; sample: E. coli desalted lysate; replicate design: treated before aliquoting
# Protocol: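 HT-PELSA: desalted E. coli K-12 BW25113 lysate (with 12 mM MgCl2) incubated with 5 mM ATP (pH 7) or water for 30 min at 25 C, then a 4 min trypsin pulse at 22 C. Peptides were quantified by DIA-MS (4 replicates). Value is the peptide log2 fold change (treated/control); negative = stabilized. Scale: negative = ligand-stabilized region.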
# 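Note: lysate desalted by size exclusion to strip endogenous ATP, peptide intensities built from DIA-NN precursor signals, and peptides missing any value discarded before comparison.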
# Sequence of UniProt P43672 (P43672 whole entry): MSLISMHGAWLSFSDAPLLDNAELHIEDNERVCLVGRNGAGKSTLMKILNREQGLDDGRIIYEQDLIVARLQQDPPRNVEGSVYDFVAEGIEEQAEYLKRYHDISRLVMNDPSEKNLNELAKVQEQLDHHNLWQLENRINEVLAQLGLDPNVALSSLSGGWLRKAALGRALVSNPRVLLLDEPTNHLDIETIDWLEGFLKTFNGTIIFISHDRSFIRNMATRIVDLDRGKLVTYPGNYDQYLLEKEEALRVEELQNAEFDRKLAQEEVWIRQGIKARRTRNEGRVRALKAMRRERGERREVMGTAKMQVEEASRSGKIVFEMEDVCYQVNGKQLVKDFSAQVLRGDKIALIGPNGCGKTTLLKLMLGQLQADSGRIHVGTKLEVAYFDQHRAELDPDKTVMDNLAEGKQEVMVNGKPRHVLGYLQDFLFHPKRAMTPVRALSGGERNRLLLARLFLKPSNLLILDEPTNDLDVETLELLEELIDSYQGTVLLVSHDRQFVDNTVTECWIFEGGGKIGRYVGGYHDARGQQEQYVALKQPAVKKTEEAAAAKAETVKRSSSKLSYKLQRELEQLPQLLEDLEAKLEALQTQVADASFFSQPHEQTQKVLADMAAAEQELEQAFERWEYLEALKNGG
# Sequence of UniProt P16095 (P16095 whole entry): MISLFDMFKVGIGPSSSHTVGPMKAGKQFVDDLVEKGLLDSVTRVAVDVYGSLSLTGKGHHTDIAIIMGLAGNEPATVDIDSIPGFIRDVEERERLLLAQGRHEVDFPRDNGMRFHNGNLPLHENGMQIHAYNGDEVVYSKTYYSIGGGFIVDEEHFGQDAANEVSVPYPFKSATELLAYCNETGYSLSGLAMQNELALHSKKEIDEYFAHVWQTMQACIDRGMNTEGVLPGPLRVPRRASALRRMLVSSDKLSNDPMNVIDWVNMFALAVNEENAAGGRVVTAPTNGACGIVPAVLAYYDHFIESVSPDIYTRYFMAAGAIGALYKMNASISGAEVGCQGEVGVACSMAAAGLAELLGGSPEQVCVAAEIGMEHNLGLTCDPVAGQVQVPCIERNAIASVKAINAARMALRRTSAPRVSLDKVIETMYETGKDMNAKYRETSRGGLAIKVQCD
# Sequence of UniProt P42599 (P42599 whole entry): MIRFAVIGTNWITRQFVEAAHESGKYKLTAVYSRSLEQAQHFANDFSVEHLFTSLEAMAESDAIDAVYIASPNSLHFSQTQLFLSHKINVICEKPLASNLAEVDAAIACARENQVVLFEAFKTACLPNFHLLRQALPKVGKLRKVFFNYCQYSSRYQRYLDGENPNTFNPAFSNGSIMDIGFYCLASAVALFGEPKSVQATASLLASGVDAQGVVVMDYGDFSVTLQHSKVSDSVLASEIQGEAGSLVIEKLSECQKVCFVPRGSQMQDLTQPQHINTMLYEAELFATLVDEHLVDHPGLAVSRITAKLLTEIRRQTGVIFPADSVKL
# Sequence of UniProt P20083 (P20083 whole entry): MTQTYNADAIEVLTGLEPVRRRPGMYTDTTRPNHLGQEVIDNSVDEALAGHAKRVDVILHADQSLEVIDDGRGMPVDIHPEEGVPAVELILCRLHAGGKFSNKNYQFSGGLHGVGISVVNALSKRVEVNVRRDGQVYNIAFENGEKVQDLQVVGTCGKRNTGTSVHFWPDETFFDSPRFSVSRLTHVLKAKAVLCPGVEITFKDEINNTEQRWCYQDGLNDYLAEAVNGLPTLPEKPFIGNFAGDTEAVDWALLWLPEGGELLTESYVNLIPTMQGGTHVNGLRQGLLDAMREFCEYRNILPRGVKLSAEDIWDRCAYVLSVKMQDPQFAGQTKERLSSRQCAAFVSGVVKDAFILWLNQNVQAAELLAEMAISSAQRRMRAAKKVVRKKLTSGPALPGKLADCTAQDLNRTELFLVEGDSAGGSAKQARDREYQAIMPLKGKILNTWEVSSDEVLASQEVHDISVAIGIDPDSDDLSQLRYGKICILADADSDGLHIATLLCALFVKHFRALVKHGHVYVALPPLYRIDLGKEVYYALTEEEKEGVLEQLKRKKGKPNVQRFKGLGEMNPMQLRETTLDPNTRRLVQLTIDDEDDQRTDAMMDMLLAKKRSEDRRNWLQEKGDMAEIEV
# Sequence of UniProt P0AFU4 (P0AFU4 whole entry): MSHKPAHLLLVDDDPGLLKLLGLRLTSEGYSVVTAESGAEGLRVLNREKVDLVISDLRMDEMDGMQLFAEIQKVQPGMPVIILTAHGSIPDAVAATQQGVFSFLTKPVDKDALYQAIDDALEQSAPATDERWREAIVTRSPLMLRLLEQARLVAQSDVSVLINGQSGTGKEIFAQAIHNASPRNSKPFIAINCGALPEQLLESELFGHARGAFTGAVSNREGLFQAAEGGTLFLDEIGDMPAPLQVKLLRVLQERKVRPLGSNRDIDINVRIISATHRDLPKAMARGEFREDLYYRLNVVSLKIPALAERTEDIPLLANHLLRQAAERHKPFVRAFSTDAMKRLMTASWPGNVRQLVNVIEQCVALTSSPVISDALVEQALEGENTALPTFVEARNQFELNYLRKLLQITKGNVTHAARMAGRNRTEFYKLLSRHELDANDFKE
# Sequence of UniProt P37634 (P37634 whole entry): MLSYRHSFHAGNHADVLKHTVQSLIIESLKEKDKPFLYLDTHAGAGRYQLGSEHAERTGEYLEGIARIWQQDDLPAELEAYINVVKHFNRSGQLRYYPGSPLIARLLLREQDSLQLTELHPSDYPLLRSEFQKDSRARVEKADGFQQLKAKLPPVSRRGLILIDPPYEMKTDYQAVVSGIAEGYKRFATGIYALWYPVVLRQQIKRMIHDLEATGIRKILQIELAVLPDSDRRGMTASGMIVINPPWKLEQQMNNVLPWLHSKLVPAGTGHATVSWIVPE
# Sequence of UniProt P33919 (P33919 whole entry): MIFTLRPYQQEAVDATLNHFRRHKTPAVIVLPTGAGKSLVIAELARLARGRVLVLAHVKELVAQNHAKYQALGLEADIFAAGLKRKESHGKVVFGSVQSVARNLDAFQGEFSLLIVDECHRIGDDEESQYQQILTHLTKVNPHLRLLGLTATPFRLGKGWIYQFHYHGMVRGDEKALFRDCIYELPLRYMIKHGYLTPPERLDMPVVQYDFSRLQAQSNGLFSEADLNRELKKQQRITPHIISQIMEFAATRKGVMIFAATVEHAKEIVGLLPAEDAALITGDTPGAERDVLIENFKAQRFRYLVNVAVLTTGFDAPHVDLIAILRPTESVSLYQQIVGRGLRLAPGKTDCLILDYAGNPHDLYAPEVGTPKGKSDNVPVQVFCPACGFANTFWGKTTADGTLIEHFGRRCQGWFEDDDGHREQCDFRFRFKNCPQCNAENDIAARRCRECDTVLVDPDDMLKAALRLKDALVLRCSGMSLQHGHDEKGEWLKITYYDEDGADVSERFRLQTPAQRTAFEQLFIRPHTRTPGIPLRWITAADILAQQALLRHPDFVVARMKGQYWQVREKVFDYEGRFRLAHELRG
# Sequence of UniProt P77307 (P77307 whole entry): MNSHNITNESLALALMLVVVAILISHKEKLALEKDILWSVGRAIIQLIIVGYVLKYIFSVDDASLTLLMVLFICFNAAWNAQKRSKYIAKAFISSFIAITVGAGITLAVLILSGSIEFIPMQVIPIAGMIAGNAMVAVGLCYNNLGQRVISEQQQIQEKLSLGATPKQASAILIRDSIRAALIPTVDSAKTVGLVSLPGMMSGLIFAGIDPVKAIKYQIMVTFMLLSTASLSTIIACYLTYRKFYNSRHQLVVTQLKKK
row,Target,log2 fold change
1,"UniProt P16095 (peptide sequence: VGIGPSSSHTVGPMK, peptide start residue: 10)",0.369
2,"UniProt P77307 (peptide sequence: HQLVVTQLK, peptide start residue: 249)",-0.533
3,"UniProt P20083 (peptide sequence: VQDLQVVGTCGKR, peptide start residue: 147)",-1.89
4,"UniProt P0AFU4 (peptide sequence: LMTASWPGNVR, peptide start residue: 344)",-1.31
5,"UniProt P43672 (peptide sequence: LMLGQLQADSGR, peptide start residue: 364)",-0.906
6,"UniProt P37634 (peptide sequence: HSFHAGNHADVLK, peptide start residue: 6)",-1.17
7,"UniProt P33919 (peptide sequence: LLGLTATPFR, peptide start residue: 146)",-1.8
8,"UniProt P42599 (peptide sequence: LSECQKVCFVPR, peptide start residue: 252)",-0.582
